These results are taken from article PMC5540273 (PLoS ONE, 2017).

Structures are written as SMILES.

Among the test systems are S6K1; SBK1; SGK2; SGK3; SGK; SIK2; SIK; SLK; SNRK; SRC; SRMS; SRPK1; SRPK2; SRPK3; STK16; STK33; STK35.
Settings in all cases: concentration: 1 μM, replicates: in singlicate; n = 1
The test system of experiment [1] is T1, RSK4(Kin.Dom.1-N-terminal).
T1 construct: gene RPS6KA6

In experiment [2] the test system is T2, RSK4(Kin.Dom.2-C-terminal).
T2 construct: gene RPS6KA6

The test system of a further experiment is T3, SNARK.
T3 construct: gene NUAK2
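Also: KINOMEscan kinase panel screen.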

With `CC(=O)Nc1cn2nc(Oc3cccc(NC(=O)c4cccc(C(F)(F)F)c4)c3)ccc2n1`, the “%Inh” value in experiment [1] turned out to be 0%; in experiment [2], 9%; in the experiment with S6K1, 0%; with SBK1 it was 0%; in the experiment with SGK2, 1%; in the experiment on SGK3 it was 0%. Moreover, the “%Inh” value in the experiment with SGK is 0%; with SIK2 it was 18%; in the experiment on SIK, 32%; in the experiment on SLK, 21%; in the experiment with SNARK it was 0%; with SNRK, 0%. Besides, the “%Inh” value is listed as 99.9% in the experiment on SRC; 11% with SRMS; 0% in the experiment with SRPK1; 22% with SRPK2; 9% in the experiment on SRPK3; 10% in the experiment with STK16. Moreover, the “%Inh” value in the experiment with STK33 is reported as 3%; in the experiment with STK35, 1%.

Consider `COc1cccc(-c2nc(-c3ccccc3)[nH]c2-c2ccncc2)c1` [SB-610250], for which the “%Inh” value is 0% in experiment [1]; 63% in experiment [2]; 19% with S6K1; 9% in the experiment with SBK1; 40% in the experiment on SGK2; 0% in the experiment on SGK3. Besides, the “%Inh” value worked out at 31% in the experiment on SGK; 0% in the experiment on SIK2; 1% with SIK; 6% in the experiment with SLK; 0% with SNARK; 0% in the experiment on SNRK. The “%Inh” value came to 21% in the experiment on SRC; 0% in the experiment on SRMS; 25% in the experiment with SRPK1; 0% with SRPK2; 0% with SRPK3; 9% in the experiment on STK16. The “%Inh” value in the experiment with STK33 is 5%; in the experiment with STK35, 0%.

On to `Cc1ccc(-c2ccc3occ(-c4ccc(S(C)=O)cc4)c3c2)nn1` (stereo not drawn), for which the “%Inh” value in experiment [1] is 0%; in experiment [2] it was 0%; in the experiment on S6K1 it was 5%; with SBK1 it was 0%; in the experiment on SGK2, 0%; with SGK3, 0%. Further, the “%Inh” value in the experiment with SGK turned out to be 0%; in the experiment on SIK2, 7%; with SIK, 0%; in the experiment with SLK, 12%; with SNARK it was 0%; in the experiment with SNRK it was 0%. The “%Inh” value amounted to 6% with SRC; 0% in the experiment on SRMS; 0% in the experiment on SRPK1; 6% with SRPK2; 0% with SRPK3; 12% with STK16. In addition, the “%Inh” value with STK33 and in the experiment with STK35 was 0% throughout.

Regarding `Cl.N#CCc1ccc(Nc2nccc(Nc3ccc(Oc4ccccc4)cc3)n2)cc1` [GW639905], the “%Inh” value is recorded as 0% in [1]; 0% in experiment [2]; 0% with S6K1; 13% with SBK1; 0% with SGK2; 90.1% with SGK3. In addition, the “%Inh” value in the experiment on SGK was determined as 0%; in the experiment on SIK2, 0%; in the experiment with SIK, 0%; in the experiment on SLK, 0%; with SNARK it was 96.6%; in the experiment on SNRK, 2%. The “%Inh” value in the experiment on SRC is reported as 37%; in the experiment on SRMS, 82%; with SRPK1 it was 18%; with SRPK2 it was 0%; in the experiment on SRPK3, 0%; in the experiment on STK16 it was 79%. Further, the entries for the “%Inh” value in the experiment on STK33 and in the experiment on STK35 were 0% and 65%, respectively.

Consider `O=C(Nc1n[nH]c2cc(-c3cccs3)ccc12)C1CC1` [SB-731284], for which the “%Inh” value amounted to 39% in experiment [1]; 13% in experiment [2]; 61% in the experiment on S6K1; 13% in the experiment on SBK1; 0% with SGK2; 37% in the experiment on SGK3. In addition, the “%Inh” value is on record as 18% with SGK; 0% in the experiment with SIK2; 0% in the experiment on SIK; 0% with SLK; 13% with SNARK; 42% in the experiment with SNRK. Also, the “%Inh” value with SRC is reported as 0%; in the experiment with SRMS it was 1%; in the experiment with SRPK1, 44%; with SRPK2, 23%; in the experiment on SRPK3, 52%; with STK16, 4%. In addition, the “%Inh” value with STK33 came to 0%; in the experiment with STK35, 15%.

With `CN(c1ccc(NC(=O)N2CCN(CCCN3CCOCC3)CC2)cc1)c1ccnc(Nc2ccc(CS(C)(=O)=O)cc2)n1.Cl` [GW830899], the “%Inh” value (in experiment [1]; in [2]; with S6K1; with SBK1; with SGK2; in the experiment with SGK3) was 0% throughout. For the same compound, the “%Inh” value with SGK is 0%; in the experiment on SIK2, 9%; in the experiment on SIK, 8%; in the experiment on SLK it was 47%; with SNARK, 0%; in the experiment on SNRK, 0%. Also, the “%Inh” value with SRC came to 10%; with SRMS, 0%; in the experiment with SRPK1, 56%; in the experiment with SRPK2 it was 9%; in the experiment with SRPK3 it was 46%; in the experiment with STK16, 74%. The “%Inh” value in the experiment with STK33 stood at 0%; in the experiment on STK35, 88%.

As for `Cc1ccc(NC(=O)c2cccc(N3CCCCC3)c2)cc1-c1ccc(C(=O)NCC2CC2)cc1` [GSK1917008], the “%Inh” value in experiment [1] is given as 0%; in [2], 37%; in the experiment on S6K1, 8%; in the experiment with SBK1, 10%; with SGK2, 11%; in the experiment on SGK3, 7%. Besides, the “%Inh” value is reported as 0% in the experiment with SGK; 93.3% in the experiment on SIK2; 8% with SIK; 10% in the experiment with SLK; 0% with SNARK; 0% with SNRK. Further, the “%Inh” value is reported as 0% with SRC; 0% in the experiment on SRMS; 32% in the experiment with SRPK1; 0% in the experiment on SRPK2; 23% in the experiment with SRPK3; 7% in the experiment on STK16. Further, the “%Inh” value with STK33 is 0%; in the experiment on STK35, 89%.

For the compound `O=C(Nc1n[nH]c2nc(-c3ccccc3O)ccc12)C1CC1` [SB-711880], the “%Inh” value is reported as 51% in experiment [1]; 28% in [2]; 26% in the experiment on S6K1; 0% with SBK1; 31% in the experiment on SGK2; 8% in the experiment with SGK3. Moreover, the “%Inh” value amounted to 30% with SGK; 58% in the experiment with SIK2; 0% with SIK; 49% in the experiment on SLK; 0% in the experiment with SNARK; 0% in the experiment with SNRK. Besides, the “%Inh” value in the experiment with SRC is reported as 0%; with SRMS, 0%; in the experiment with SRPK1, 0%; in the experiment on SRPK2 it was 0%; in the experiment with SRPK3, 23%; in the experiment with STK16, 15%. In addition, the “%Inh” value in the experiment on STK33 is reported as 0%; with STK35, 57%.

Consider `COC(=O)Nc1nc2ccc(Oc3ccc(NC(=O)Nc4cc(C(F)(F)F)ccc4F)cc3)cc2[nH]1.Cl` [GW654607], for which the “%Inh” value is 0% in experiment [1]; 16% in experiment [2]; 21% in the experiment on S6K1; 17% in the experiment on SBK1; 8% in the experiment on SGK2; 5% in the experiment with SGK3. Moreover, the “%Inh” value in the experiment on SGK amounted to 0%; in the experiment on SIK2 it was 0%; in the experiment on SIK it was 0%; with SLK it was 85%; with SNARK, 0%; in the experiment with SNRK, 0%. The “%Inh” value with SRC came to 16%; in the experiment with SRMS it was 3%; in the experiment with SRPK1 it was 61%; with SRPK2, 0%; with SRPK3 it was 13%; in the experiment on STK16, 10%. Further, the entries for the “%Inh” value in the experiment on STK33 and in the experiment on STK35 were 73% and 0%, respectively.
